Inconclusive results are not listed. Unmarked numbers belong to inactive results. Activity calls are given as the source filed them. Calls come from the whole dose curve; as a rule, active = well fitted curve in the direction sought with a large enough effect; inconclusive = small, poorly fitted or top-dose-only effect, or another doubt; inactive = no such curve, though single readings can be large; an effect the other way counts as inactive or inconclusive.

Test [1] deals with CASKI. In words: Primary qHTS to identify gynecologic anti-cancer compounds using libraries of approved drugs and bioactive compounds (AID 1345084). Note: nearly all actives have a fitted effect of over 55% in size. To be noted: Gynecologic cancer cell panel viability, ATPlite luminescence, 48 h; series mostly up to 57.5 µM. The method in brief:
(§1)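 Five-concentration response, 48 h; readout is ATP-driven luciferase luminescence.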
(qHTS replaces the single test concentration by a dilution series.)

Test [2] concerns Es-2. Described as above. To be noted: Gynecologic cancer cell panel viability, ATPlite luminescence, 48 h; series mostly up to 57.5 µM. A digest of the protocol: as §1
Background: In ATP-based viability assays light output follows the ATP content of the culture.

Test [3] concerns HeLa. The description is as above. To be noted: Gynecologic cancer cell panel viability, ATPlite luminescence, 48 h; series mostly up to 57.5 µM. The method in brief:
as §1

The subject of test [4] is Hek293T. The description is as above. To be noted: Gynecologic cancer cell panel viability, ATPlite luminescence, 48 h, control line for the selectivity index; series mostly up to 57.5 µM. A digest of the protocol:
as §1

For test [5], the system named is JEG-3. Described as above. The following applies: Gynecologic cancer cell panel viability, ATPlite luminescence, 48 h; series mostly up to 57.5 µM. A digest of the protocol: as §1
Test [6] deals with OV90. The test is described as above. The following applies: Gynecologic cancer cell panel viability, ATPlite luminescence, 48 h; series mostly up to 57.5 µM. The method in brief: as §1
For test [7], the system named is PA-1. The test is described as above. The following applies: Gynecologic cancer cell panel viability, ATPlite luminescence, 48 h; series mostly up to 57.5 µM. The method in brief:
as §1

In test [8] the test system is SKOV3. Described as above. To be noted: Gynecologic cancer cell panel viability, ATPlite luminescence, 48 h; series mostly up to 57.5 µM. The method in brief:
as §1

Test [9] deals with CAOV3. The test is described as above. The following applies: Gynecologic cancer cell panel viability, ATPlite luminescence, 48 h; series mostly up to 57.5 µM. A digest of the protocol: as §1
For test [10], the system named is Tov112D. The test is described as above. The following applies: Gynecologic cancer cell panel viability, ATPlite luminescence, 48 h; series mostly up to 57.5 µM. A digest of the protocol:
as §1

In test [11] the test system is Tov-21-G. Described as above. The following applies: Gynecologic cancer cell panel viability, ATPlite luminescence, 48 h; series mostly up to 57.5 µM. A digest of the protocol:
as §1

Test [12] in a line: qHTS assay to identify inhibitors of the type 1 interferon - major histocompatibility complex class I in skeletal muscle: Counter screen cell viability and HiBit confirmation (AID 1347412). Note: nearly all actives have a fitted effect of over 60% in size. To be noted: iHSKM muscle cells + IFN-b, HiBiT or CellTiter-Glo, 24 h. A digest of the protocol: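 Myoblasts (C25cl48, HLA-B HiBiT) seeded in medium without dexamethasone, IFN-b 4 ng/ml added except unstimulated columns; 1 hr later compounds pinned (12-pt 1:3, top 46 uM final). Incubated 24 hrs, lysed 10 min, luminescence measured.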
% is set by controls: 0 for no effect and ±100 for the full control effect; potency is the fitted concentration of half-maximal effect.

`COC(=O)N1CCC(n2ncc3c(N4CCOCC4)nc(-c4ccc(NC(=O)Nc5ccc(CO)cc5)cc4)nc32)CC1`: the Potency in [1] is 1.12 µM (active); in test [2], 1 µM (active); in test [3], 2.51 µM (active); in test [4], 0.282 µM (active); in [5], 15.8 µM (active); in [6] it was 0.794 µM (active). Further, the Potency in test [7] is 2.51 µM (active); in test [8], 0.282 µM (active).
As to `CCN(CC)CCN(Cc1ccc(-c2ccc(C(F)(F)F)cc2)cc1)C(=O)Cn1c(SCc2ccc(F)cc2)nc(=O)c2c1CCC2`, the Potency in [9] is 12.6 µM (active); in test [1] it was 25.1 µM (active); in test [7] it was 28.2 µM (active); in [8], 7.94 µM (active); in test [10], 35.5 µM (active).
Consider `NCCCNc1ccc(Nc2nccc(Nc3cc(C4CC4)[nH]n3)n2)cc1`, for which the Potency was 3.98 µM (active) in test [1]; 2.24 µM (active) in test [2]; 4.47 µM (active) in test [3]; 1.41 µM (active) in test [4]; 8.91 µM (active) in test [6]; 1.12 µM (active) in [7]. For the same compound, the Potency in [8] was 7.08 µM (active); in test [11] it was 3.98 µM (active); in test [10] it was 2.82 µM (active). Besides, the Potency result in [5] is “inactive”.
Turning to `CCC(C)C(=O)OC1CC(O)C23C4OCC5(C(O)CC2C1(C)C(O)O4)C3C(=O)C(O)C1(C)C(O)(c2ccoc2)CC2OC251` (centres undefined), the Potency was 3.98 µM (active) in test [9]; 8.91 µM (active) in test [2]; 1.26 µM (active) in test [6]; 3.16 µM (active) in test [7]; 3.16 µM (active) in test [8]; 3.55 µM (active) in [10]. The Potency result in test [1] and in test [5] was “inactive” each time.
For `CC[C@]12C=CCN3CC[C@@]4(c5cc([C@@]6(C(=O)OC)C[C@H]7C[C@@H](C(C)(F)F)CN(Cc8c6[nH]c6ccccc86)C7)c(OC)cc5N(C)[C@H]4[C@@](O)(C(=O)OC)[C@@H]1OC(C)=O)[C@@H]32`, the Potency result in [9] was “inactive”. For the same compound, the Potency is 1 µM (active) in test [2]; 0.631 µM (active) in test [3]; 0.355 µM (active) in [7]; 0.562 µM (active) in test [11]; 0.251 µM (active) in test [10].
On to `CN[C@H](C(=O)N[C@H](C(=O)N(C)[C@H](/C=C(\C)C(=O)O)C(C)C)C(C)(C)C)C(C)(C)c1ccccc1`, for which the Potency entry in test [9] and in test [8] was “inactive” in each case.
With `CC(O)c1cc(C(=O)N[C@@H](C)Cn2ccc(-c3ccc(C#N)c(Cl)c3)n2)n[nH]1` (some centres undefined), the Potency entry in [9] and in [6] was “inactive” in each case.
With `CC(=O)SCC(=O)c1ccc(NS(=O)(=O)c2ccc(OCCCN(C)C)cc2)nc1`, in test [9], the Potency result is “inactive”. In addition, the Potency in [2] is 14.1 µM (active); in test [3], 10 µM (active); in test [5], 15.8 µM (active); in test [7], 2.82 µM (active); in [11] it was 11.2 µM (active).
As to `CCN1CCN(Cc2ccc(NC(=O)c3ccc(C)c(NC(=O)c4cncc(-c5cccs5)c4)c3)cc2C(F)(F)F)CC1`, the Potency is 10 µM (active) in test [9]; 10 µM (active) in test [1]; 2.82 µM (active) in [2]; 25.1 µM (active) in [5]; 12.6 µM (active) in test [6]; 1.58 µM (active) in test [7]. In addition, the Potency in test [11] was 1.41 µM (active); in [10], 3.55 µM (active); in test [12] (HiBiT), 5.57 µM (active); in [12] (Viability), 12.5 µM (active).
Take `CN1CCN(C2CCC(n3cc(-c4ccc(Oc5ccccc5)cc4)c4c(N)ncnc43)CC2)CC1` (centres undefined): the Potency in test [9] was 28.2 µM (active); in test [1], 15.8 µM (active); in test [3], 22.4 µM (active); in test [6] it was 17.8 µM (active); in test [7], 3.55 µM (active); in [8], 3.55 µM (active). For the same compound, the Potency in [12] (HiBiT) was 15.7 µM (active); in test [12] (Viability) it was 11.1 µM (active). Besides, the Potency result in test [4] and in [5] was “inactive” throughout.
For the compound `C#CCN(Cc1cc2c(=O)[nH]c(C)nc2cc1Br)c1ccc(C(=O)NCc2cccnc2)cc1`, the Potency in test [1] was 0.447 µM (active).
`CC(Nc1ncnc2nc[nH]c12)c1cc2cccc(Cl)c2c(=O)n1-c1ccccc1` (centres undefined): the Potency result in test [9], in [2], in test [3], in [5], in test [6] and in test [7] was “inactive” throughout. Further, the Potency entry in test [11] and in [10] was “inactive” each time.
For `C=C1C(=O)O[C@H]2C1[C@H](OC(=O)/C(=C/CO)COC(=O)/C(C)=C/CO)CC(=C)[C@@H]1CC(=O)[C@@H](C)[C@@H]12` (some centres undefined), the Potency result in test [9], in test [1], in test [3], in [4], in test [6] and in test [10] was “inactive” throughout.
For the compound `CC1(C)CC(=O)C2=C(C1)NC(=S)NC2c1cccc(O)c1` (centres undefined), the Potency was 3.55 µM (active) in test [9], 7.94 µM (active) in test [3], 1.26 µM (active) in [11] and 0.891 µM (active) in [10]. Also, in [6], the Potency result is “inactive”.
`CC(C)c1nc(-c2ccc(NC(=O)Nc3cccc(C(F)(F)F)c3)c3ccccc23)c2c(N)nccn12`: the Potency in test [9] was 22.4 µM (active); in test [2] it was 12.6 µM (active); in test [3], 31.6 µM (active); in test [4], 15.8 µM (active); in test [6] it was 1.58 µM (active); in test [7], 12.6 µM (active). Also, the Potency in test [8] was 28.2 µM (active). In addition, the Potency result in test [5] is “inactive”.
`CNC(=O)c1cc(Oc2ccc3nc(N[C@@H]4CCCC[C@H]4O)sc3c2)ccn1`: the Potency entry in test [9], in test [1] and in test [4] was “inactive” throughout.
On to `Cc1cc(Nc2ncc3cc(-c4c(Cl)cccc4Cl)c(=O)n(C)c3n2)ccc1F`, for which the Potency in [9] was 3.16 µM (active); in test [2] it was 7.94 µM (active); in [3], 3.55 µM (active); in [7], 3.98 µM (active); in [8], 3.55 µM (active); in [11], 3.98 µM (active). In addition, the Potency in test [10] is 3.55 µM (active).
`CC1(C)C2CC(OC3OC(COC4OCC(O)(CO)C4O)C(O)C(O)C3O)C1(C)CC2O` (centres undefined): the Potency result in [9], in test [1] and in test [6] was “inactive” in each case.
`Cc1cc(OCc2nnc(SC3CCCC3)n2-c2cccnc2)ccc1-c1ccc(S(C)(=O)=O)cc1`: the Potency was 31.6 µM (active) in test [9]; 31.6 µM (active) in [3]; 1.78 µM (active) in [6]; 12.6 µM (active) in [7]; 0.794 µM (active) in [8]; 28.2 µM (active) in [11]. In test [10], the Potency was 31.6 µM (active). The activity change, negative = inhibition in test [12] (Viability, at 45.9 µM (top of the series)) was -25.3%.
Regarding `COc1cc2c(cc1O)CC[C@H]1[C@@H]2CC[C@]2(C)[C@H](O)CC[C@@H]12`, the Potency result in test [9] and in [6] was “inactive” throughout. For the same compound, the Potency in test [2] was 3.98 µM (active); in [3], 3.16 µM (active); in [8], 3.16 µM (active); in test [10] it was 1 µM (active).
As to `O=C(O)[C@@H]1C[C@H]2C[C@@H](CCc3nn[nH]n3)CC[C@H]2CN1`, the Potency result in [1], in test [2], in test [3], in test [4], in [5] and in test [6] was “inactive” in each case. The Potency result in test [7], in test [11] and in [10] was “inactive” each time.
Take `Cc1ccc(C(=O)N(CCCN)C(c2nc3cc(Cl)ccc3c(=O)n2Cc2ccccc2)C(C)C)cc1` (centres undefined): the Potency in test [9] and in test [1] was 25.1 µM (active) each time. In addition, the Potency entry in [6] was “inactive”.

Source of the values: PubChem BioAssay (NCATS).
